Data as given in PubChem BioAssay (NCI).
The panel holds about 83,000 compounds, 20% with a hit somewhere; the sample as a whole holds those more often.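 Negative percent growth values reflect cell death: -40 means 40% of the cells present at the start died, and -100 means all died.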 Activity calls are given as the source filed them. The calls were made as follows: active = growth percent below 10; inactive = the rest.

Columns and labels:
Test in all cases: NCI-60 one-dose screen, 48 h (100 = growth as untreated, 0 = no growth, -100 = all killed)
Conditions in all cases: 10 µM unless noted
SR leukemia = system: SR leukemia
RPMI-8226 leukemia = system: RPMI-8226 leukemia
OVCAR-8 ovarian = system: OVCAR-8 ovarian
OVCAR-5 ovarian = system: OVCAR-5 ovarian
SK-OV-3 ovarian = system: SK-OV-3 ovarian
IGROV1 ovarian = system: IGROV1 ovarian
OVCAR-3 ovarian = system: OVCAR-3 ovarian
HS 578T breast = system: HS 578T breast
NCI/ADR-RES ovarian = system: NCI/ADR-RES ovarian
T-47D breast = system: T-47D breast
BT-549 breast = system: BT-549 breast
MDA-MB-435 melanoma = system: MDA-MB-435 melanoma
SW-620 colon = system: SW-620 colon
MCF7 breast = system: MCF7 breast
HCT-116 colon = system: HCT-116 colon
HCC-2998 colon = system: HCC-2998 colon
KM12 colon = system: KM12 colon
OVCAR-4 ovarian = system: OVCAR-4 ovarian

Measured: growth

O=C(NNc1nc2cc(F)cc(F)c2n2cccc12)c1cnccn1
inactive: RPMI-8226 leukemia 18.3% | OVCAR-8 ovarian 12.7% | OVCAR-5 ovarian 33.1% | IGROV1 ovarian 15% | OVCAR-3 ovarian 30.2% | HS 578T breast 64.4% | T-47D breast 10.3% | BT-549 breast 24.1% | MDA-MB-435 melanoma 31.3% | SW-620 colon 21.7% | HCT-116 colon 12.3% | HCC-2998 colon 49.9% | KM12 colon 28.7%
active: SR leukemia 8.81% | SK-OV-3 ovarian 4.18% | NCI/ADR-RES ovarian 3.06% | MCF7 breast 3.97%

Cc1ccc(-n2cc(/C=C/C(=O)c3ccc(O)cc3)c(-c3ccc(S(C)(=O)=O)cc3)n2)cc1
active: MDA-MB-435 melanoma 1.81%
inactive: SR leukemia 55.1% | RPMI-8226 leukemia 47.9% | OVCAR-8 ovarian 87.5% | OVCAR-5 ovarian 95.7% | SK-OV-3 ovarian 94.9% | IGROV1 ovarian 47.7% | OVCAR-3 ovarian 22.7% | HS 578T breast 96.2% | NCI/ADR-RES ovarian 33.6% | T-47D breast 73.5% | SW-620 colon 34% | MCF7 breast 24.8% | HCT-116 colon 26.6% | HCC-2998 colon 104% | KM12 colon 38.3%

Cc1cc(-c2ccc(Cl)cc2)n(Cc2nnc(SCC(=O)Nc3ccc(S(N)(=O)=O)cc3)n2-c2ccc([N+](=O)[O-])cc2)n1
inactive: SR leukemia 72.5% | RPMI-8226 leukemia 64.3% | OVCAR-8 ovarian 88.7% | OVCAR-5 ovarian 98.5% | OVCAR-4 ovarian 86.5% | IGROV1 ovarian 96.9% | NCI/ADR-RES ovarian 84.3% | T-47D breast 70.3% | BT-549 breast 116% | MDA-MB-435 melanoma 87.4% | SW-620 colon 84.5% | MCF7 breast 58% | HCT-116 colon 60.9% | HCC-2998 colon 97.8% | KM12 colon 79.6%

COc1ccc(-c2nc3cc(Cl)c(Cl)cc3n2CC(=O)N=Nc2c(O)[nH]c3ccc(OC)cc23)cc1
active: BT-549 breast -6.95%
inactive: SR leukemia 60.6% | RPMI-8226 leukemia 55.1% | OVCAR-8 ovarian 74.5% | OVCAR-5 ovarian 49.7% | SK-OV-3 ovarian 86.2% | IGROV1 ovarian 29.5% | HS 578T breast 47.7% | NCI/ADR-RES ovarian 30.9% | T-47D breast 37.2% | MDA-MB-435 melanoma 56.4% | SW-620 colon 61.4% | MCF7 breast 67.6% | HCT-116 colon 39.7% | HCC-2998 colon 52.8% | KM12 colon 71.3%

O=C(CCn1cc[n+](CC(=O)c2ccc(-c3ccccc3)cc2)c1)Nc1cccc2cccnc12
inactive: SR leukemia 79.8% | RPMI-8226 leukemia 34% | OVCAR-8 ovarian 82.4% | OVCAR-5 ovarian 91.7% | SK-OV-3 ovarian 74.6% | IGROV1 ovarian 36.4% | OVCAR-3 ovarian 51.9% | HS 578T breast 71.3% | NCI/ADR-RES ovarian 99.7% | T-47D breast 42.4% | BT-549 breast 57.2% | SW-620 colon 85.8% | MCF7 breast 58% | HCT-116 colon 84.5% | KM12 colon 42.9%

COc1ccc(-c2nn(-c3ccc(S(C)(=O)=O)cc3)cc2/C=N/O)cc1
inactive: SR leukemia 107% | RPMI-8226 leukemia 102% | OVCAR-8 ovarian 101% | OVCAR-5 ovarian 101% | SK-OV-3 ovarian 108% | IGROV1 ovarian 106% | OVCAR-3 ovarian 122% | HS 578T breast 108% | NCI/ADR-RES ovarian 107% | T-47D breast 106% | BT-549 breast 112% | MDA-MB-435 melanoma 109% | SW-620 colon 104% | MCF7 breast 106% | HCT-116 colon 107% | HCC-2998 colon 115% | KM12 colon 104%

Cc1ccc(-c2nn(-c3ccccc3)cc2/C=C/C(=O)c2ccc(NC(=O)CCCCCCC(=O)NO)cc2)cc1
inactive: SR leukemia 85.4% | RPMI-8226 leukemia 70.5% | OVCAR-8 ovarian 62.5% | OVCAR-5 ovarian 79.2% | SK-OV-3 ovarian 70.7% | IGROV1 ovarian 69.1% | OVCAR-3 ovarian 75.9% | HS 578T breast 47.1% | NCI/ADR-RES ovarian 70.4% | T-47D breast 58.5% | BT-549 breast 108% | MDA-MB-435 melanoma 67.9% | SW-620 colon 75.1% | MCF7 breast 71.4% | HCT-116 colon 33.6% | HCC-2998 colon 83.1% | KM12 colon 78.2%

COc1cc(/C=N/NC(=O)c2cn(C3CC3)c3c(OC)c(N4CC5CCCNC5C4)c(F)cc3c2=O)ccc1O (stereo not given)
active: SR leukemia -13.4% | RPMI-8226 leukemia -25% | OVCAR-3 ovarian -73% | T-47D breast -30.4% | SW-620 colon 0.437% | MCF7 breast -27.7% | HCT-116 colon -59.1%
inactive: OVCAR-8 ovarian 74.2% | OVCAR-5 ovarian 38.4% | SK-OV-3 ovarian 119% | IGROV1 ovarian 16.4% | HS 578T breast 107% | NCI/ADR-RES ovarian 98.5% | BT-549 breast 107% | MDA-MB-435 melanoma 95.3% | HCC-2998 colon 14.8% | KM12 colon 69.2%

Cc1ccc(C2=NN(C)C(=O)C3(CCCC3)C2)cc1
inactive: SR leukemia 113% | RPMI-8226 leukemia 111% | OVCAR-8 ovarian 102% | OVCAR-5 ovarian 102% | SK-OV-3 ovarian 110% | IGROV1 ovarian 110% | OVCAR-3 ovarian 110% | HS 578T breast 109% | NCI/ADR-RES ovarian 102% | T-47D breast 102% | BT-549 breast 117% | MDA-MB-435 melanoma 107% | SW-620 colon 103% | MCF7 breast 89.8% | HCT-116 colon 104% | HCC-2998 colon 110% | KM12 colon 104%

N/C(=N\C(N)=N\c1nc2ccccc2s1)c1ccc(C(F)(F)F)cc1
inactive: RPMI-8226 leukemia 46.5% | OVCAR-8 ovarian 55.8% | OVCAR-5 ovarian 105% | SK-OV-3 ovarian 124% | IGROV1 ovarian 80.5% | OVCAR-3 ovarian 91.2% | HS 578T breast 86.9% | NCI/ADR-RES ovarian 30.4% | T-47D breast 69% | BT-549 breast 101% | MDA-MB-435 melanoma 93% | SW-620 colon 106% | MCF7 breast 77.9% | HCT-116 colon 56.4% | HCC-2998 colon 94% | KM12 colon 61.6%
active: SR leukemia 9.02%

Cc1[nH]c(C(=O)Nc2ccccc2OCc2cccc(C(=O)N3CCC[C@@H](N)C3)c2)c(Cl)c1Cl
active: SR leukemia -46.2% | OVCAR-8 ovarian -45.2% | OVCAR-5 ovarian -87.3% | OVCAR-4 ovarian -77.4% | SK-OV-3 ovarian -59.3% | IGROV1 ovarian -73.5% | OVCAR-3 ovarian -87.4% | HS 578T breast -50.9% | NCI/ADR-RES ovarian -68.8% | T-47D breast -55.2% | BT-549 breast -89.4% | MDA-MB-435 melanoma -96.6% | SW-620 colon -75.9% | MCF7 breast -77.5% | HCT-116 colon -82.1% | HCC-2998 colon -92.5% | KM12 colon -80%

COc1cc2oc(-c3cccc(NC(=O)c4cc(N)ccc4Cl)c3)cc(=O)c2c(OC)c1OC
inactive: SR leukemia 82.6% | RPMI-8226 leukemia 60.2% | OVCAR-5 ovarian 109% | OVCAR-4 ovarian 97.6% | SK-OV-3 ovarian 124% | IGROV1 ovarian 99.5% | OVCAR-3 ovarian 104% | HS 578T breast 114% | NCI/ADR-RES ovarian 100% | T-47D breast 62.4% | BT-549 breast 89.4% | MDA-MB-435 melanoma 89.5% | SW-620 colon 110% | MCF7 breast 96.1% | HCT-116 colon 101% | HCC-2998 colon 101%

Cc1ccc(-c2nnc(SCc3ccc(O)c4ncccc34)n2-c2ccccc2)cc1
inactive: SR leukemia 12.1% | OVCAR-5 ovarian 37.5% | OVCAR-4 ovarian 13.8% | OVCAR-3 ovarian 16.2% | BT-549 breast 18.4% | SW-620 colon 12.9% | HCC-2998 colon 22.3%
active: RPMI-8226 leukemia 7.99% | SK-OV-3 ovarian 5.69% | IGROV1 ovarian 8.07% | HS 578T breast -3.23% | NCI/ADR-RES ovarian 2.09% | T-47D breast 5.79% | MDA-MB-435 melanoma 9.9% | MCF7 breast 4.47% | HCT-116 colon 6.12% | KM12 colon 2.4%

Oc1[nH]c2ccccc2c1Nn1c(N=N/C=c2/ccc3c(c2)C=NN=3)n[nH]c1=S
inactive: SR leukemia 84.5% | OVCAR-8 ovarian 105% | OVCAR-5 ovarian 109% | OVCAR-4 ovarian 84.6% | SK-OV-3 ovarian 106% | IGROV1 ovarian 74.6% | OVCAR-3 ovarian 96.8% | HS 578T breast 103% | NCI/ADR-RES ovarian 112% | T-47D breast 99% | MDA-MB-435 melanoma 103% | SW-620 colon 99% | MCF7 breast 77.1% | HCT-116 colon 104% | HCC-2998 colon 118% | KM12 colon 93.3%

COc1cc(Cn2cc3c(c2)-c2onc(CN4CCCC4)c2CC3)cc(OC)c1OC
inactive: SR leukemia 97.9% | RPMI-8226 leukemia 88% | OVCAR-5 ovarian 99% | OVCAR-4 ovarian 72.7% | SK-OV-3 ovarian 108% | IGROV1 ovarian 101% | OVCAR-3 ovarian 100% | HS 578T breast 97.7% | NCI/ADR-RES ovarian 94.9% | T-47D breast 76.1% | SW-620 colon 104% | MCF7 breast 80.6% | HCT-116 colon 95.9% | HCC-2998 colon 106% | KM12 colon 90.3%

O=C(Nc1cccc(C(F)(F)F)c1)c1cc(-c2ccc(F)cc2F)ccc1O
inactive: SR leukemia 24% | OVCAR-8 ovarian 11.5% | OVCAR-4 ovarian 12.4% | IGROV1 ovarian 10.4% | SW-620 colon 10.8% | HCC-2998 colon 15.2%
active: OVCAR-5 ovarian 9.98% | SK-OV-3 ovarian -0.0407% | OVCAR-3 ovarian 9.88% | HS 578T breast -5.22% | NCI/ADR-RES ovarian 4.03% | T-47D breast 2.56% | BT-549 breast 1.83% | MDA-MB-435 melanoma 4.23% | MCF7 breast 2.4% | HCT-116 colon 3.8% | KM12 colon 3.77%

c1ccc(C(c2nc3ncncc3[nH]2)N2CSc3nc4ccccc4n3C2)cc1 (stereo not given)
inactive: SR leukemia 111% | RPMI-8226 leukemia 104% | OVCAR-5 ovarian 103% | OVCAR-4 ovarian 99.7% | SK-OV-3 ovarian 102% | IGROV1 ovarian 99.9% | OVCAR-3 ovarian 105% | HS 578T breast 108% | NCI/ADR-RES ovarian 104% | T-47D breast 110% | BT-549 breast 102% | MDA-MB-435 melanoma 105% | SW-620 colon 98% | MCF7 breast 94.9% | HCT-116 colon 114% | HCC-2998 colon 107% | KM12 colon 94.4%

COC(=O)/C=C/c1c(C2(C)NC(=O)c3ccccc3N2)c(=O)oc2ccc(Cl)cc12 (stereo not given)
inactive: SR leukemia 108% | RPMI-8226 leukemia 94.7% | OVCAR-5 ovarian 101% | OVCAR-4 ovarian 98.7% | SK-OV-3 ovarian 106% | IGROV1 ovarian 68.1% | OVCAR-3 ovarian 102% | HS 578T breast 90.9% | NCI/ADR-RES ovarian 98.3% | T-47D breast 91.6% | BT-549 breast 87.4% | SW-620 colon 96.3% | MCF7 breast 86.9% | HCT-116 colon 88.6% | HCC-2998 colon 102% | KM12 colon 93.4%
